Hsp90 Hop PPI – changes Hsp90-Hop TPR2A binding signal, up or down; hit rate 0.44% among 71,000; Potency, µM (highest dose often 57 µM); AID 595; AlphaScreen TPR2A-His6 binding biotin-Hsp90 C-terminal peptide; active means well fitted curve in either direction with a large enough effect; inconclusive means small, poorly fitted or top-dose-only effect, or another doubt
ALOX15 inhib – blocks human 15-lipoxygenase activity | P16050 | purified 15hLO-1, xylenol orange hydroperoxide absorbance | hit rate 1.4% among 74,000 | AID 887 | Potency, µM (series often up to 57.1 µM), usual class: inhibitors; further: nearly all actives have a fitted effect of over 55% in size
Target sequence (P16050 whole entry, looked up): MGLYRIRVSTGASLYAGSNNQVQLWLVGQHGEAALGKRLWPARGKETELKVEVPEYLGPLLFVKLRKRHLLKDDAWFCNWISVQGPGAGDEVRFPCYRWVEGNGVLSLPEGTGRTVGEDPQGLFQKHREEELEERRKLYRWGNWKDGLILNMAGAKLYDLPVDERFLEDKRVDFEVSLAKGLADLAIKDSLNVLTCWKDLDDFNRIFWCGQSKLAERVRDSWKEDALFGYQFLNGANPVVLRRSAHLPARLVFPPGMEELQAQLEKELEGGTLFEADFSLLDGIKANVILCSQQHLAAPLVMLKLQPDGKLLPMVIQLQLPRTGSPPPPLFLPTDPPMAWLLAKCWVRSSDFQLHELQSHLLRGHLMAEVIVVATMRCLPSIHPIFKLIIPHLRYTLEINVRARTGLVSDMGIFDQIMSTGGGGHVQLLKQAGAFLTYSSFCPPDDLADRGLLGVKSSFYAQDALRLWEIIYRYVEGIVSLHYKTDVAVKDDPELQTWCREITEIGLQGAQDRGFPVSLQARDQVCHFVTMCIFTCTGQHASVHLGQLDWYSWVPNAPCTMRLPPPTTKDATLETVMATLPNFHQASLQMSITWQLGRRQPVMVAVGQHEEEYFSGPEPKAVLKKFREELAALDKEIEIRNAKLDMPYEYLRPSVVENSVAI
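Purified human 15hLO-1 (40 nM) in 25 mM Hepes pH 7.5, 0.01% Triton X-100, preincubated 15 min RT with compound, then 50 uM arachidonic acid for 6 min. Hydroperoxide read by ferrous/xylenol orange, 30 min; 573/405 nm absorbance ratio gave progress.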
ERK AVP inh – blocks ERK signaling stimulated by vasopressin | HEK293-V1b, vasopressin-stimulated pERK AlphaScreen | Potency, µM (doses to about 57.5 µM), hits mostly inhibitors | hit rate 0.99% among 72,000; further: nearly all actives have a fitted effect of over 55% in size
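HEK293 cells stably expressing V1b receptor, preincubated 30 min at 37 °C with compound, then stimulated 5 min with 25 nM vasopressin. Phospho-ERK by AlphaScreen SureFire after 5 h RT; normalized to DMSO and vasopressin; AC50 by Hill fit.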
Tau fil binding – binds recombinant human tau filaments; P10636; recombinant tau filaments, thioflavin S fluorescence, 15 h; filaments grown with octadecylsulfate alongside compound; Potency, µM (highest dose often 57.1 µM); hit rate 2% among 71,000;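 further: actives lower thioflavin S fluorescence by blocking filaments or displacing dye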
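Read-out: ThS fluorescence, 450 nm excitation/510 nm emission; lower signal marks blocked filament formation or displaced dye. Tau at 1 uM with 30 uM ODS, 10 uM ThS, 5 mM DTT, 100 mM NaCl, 10 mM HEPES pH 7.4; 15 h, 37 C.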
YjeE inh – YjeE (TsaE) inhibition, E. coli; purified YjeE enzyme, qHTS inhibition assay; Potency, µM; AID 605; hit rate 0.05% among 71,000; P0AF67
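Fluorescence polarization of a BODIPY Texas Red–ADP probe (2 uM) bound to purified YjeE (10 uM) was read after 15 min room-temperature incubation with compounds. Loss of polarization marks inhibitors; ADP serves as titrated control.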
Pol III holo inh – inhibitors of bacterial DNA polymerase III holoenzyme; hit rate 0.25% among 71,000; Potency, µM (titrated, usually from 57.1 µM); reconstituted DNA polymerase III holoenzyme replication, biochemical; AID 603
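Reconstituted *E. coli* holoenzyme (0.35 nM Pol III, 1 nM beta, 154 nM SSB, 2 nM primase) was preincubated with compound for 15 min at RT. Synthesis on 1.4 nM ssM13Gori ran 35 min, then was stopped with PicoGreen/EDTA and read as dsDNA fluorescence.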
Large screens that a line does not name were inactive; ! = not confirmed by another sample. Rows were chosen to be rich in hits. Some 4.2% of all compounds tested hit in one or more screens of this group. Unless noted, the call rests on the fitted dose curve; in most records, active means well fitted curve in the direction sought with a large enough effect; inconclusive means small, poorly fitted or top-dose-only effect, or another doubt; inactive means no such curve, though single readings can be large; an effect the other way counts as inactive or inconclusive.

CN1CCc2c(sc3c2C(=O)NC(c2ccco2)N3)C1 (stereo not drawn)	ALOX15 inhib inconclusive, ERK AVP inh inconclusive
O=C(c1cc(-n2cnnc2)ccc1Cl)N1CCN(c2nc(-c3ccccc3)cs2)CC1	ERK AVP inh 25.1µM
COc1cccc(Cn2c(=O)c(-c3ccc(Cl)cc3)nc3cnc(N(C)C)nc32)c1	none
COc1ccccc1C(=O)NCc1ccncc1	none
O=C(CCN1C(=O)c2ccccc2C1=O)NCCC1=CCCCC1	none
Cc1ccccc1C(=O)NCc1ccncc1	ERK AVP inh 25µM
CCCC(=O)N1CCN(c2ccc(NC(=O)c3cc4ccccc4o3)cc2)CC1	none
COc1cc2cc3c4c(cc(OC)c(OC)c4c2cc1OC)CCN3C	Hsp90 Hop PPI inconclusive, ERK AVP inh inconclusive, Tau fil binding 4µM
CCOc1ccc(C2=Nn3cnnc3SC2)cc1	none
CCC(C)NC(=O)c1ccccc1C(=O)NC(C)CC (stereo not drawn)	none
CCOC(=O)COc1cccc2c(=O)n(CC(=O)N3CCc4ccccc43)ccc12	Tau fil binding 15.8µM (no result: ERK AVP inh)
CC1Cc2ccccc2N1S(=O)(=O)c1cccc2nsnc12 (stereo not drawn)	ERK AVP inh 16µM, Tau fil binding 25µM
CSc1cccc(NC(=O)Nc2ccccc2)c1	Hsp90 Hop PPI inconclusive, ERK AVP inh inconclusive
N#Cc1sc2nc3c(c(-c4ccco4)c2c1N)CCCC3	Tau fil binding 3.2µM
C#CCCCO/N=C1/C[C@@H](O)[C@@H](O)[C@@H]2[C@@H]3C(=O)N(CCC(=O)OCC)C(=O)[C@H]3CC[C@@H]12	none (no result: Hsp90 Hop PPI, Tau fil binding, YjeE inh, Pol III holo inh)
CN(C)c1ccc(NC(=O)CCCc2ccccc2)cc1	ALOX15 inhib 10µM, ERK AVP inh 20µM, Tau fil binding 20µM
COc1c(-c2coc3cc4c(cc3c2=O)CC(O)C(C)(C)O4)ccc2c1C=CC(C)(C)O2 (stereo not drawn)	ERK AVP inh 3.16µM (no result: Hsp90 Hop PPI, Tau fil binding, YjeE inh, Pol III holo inh)
COc1cc(OC)cc(-n2nc(C(=O)NCCCN3CCOCC3)c3ccccc3c2=O)c1	none
c1ccc(-c2nc(NCCCN3CCOCC3)c3ccccc3n2)cc1	ALOX15 inhib inconclusive, ERK AVP inh inconclusive, Tau fil binding 5.01µM
N#C/C(C(=O)c1ccccc1)=C1/SC=C(N)N1c1ccccc1	ALOX15 inhib 16µM
CN1CCN(C(c2cccnc2)c2ccc3cccnc3c2O)CC1 (stereo not drawn)	Hsp90 Hop PPI 3.2µM, ERK AVP inh inconclusive
CCOC(=O)c1sc(NC(=O)CSc2nc(-c3ccco3)cc(C(F)(F)F)n2)c(C#N)c1C	none
Cc1ccccc1OCCCC(=O)Nc1ccc(N2CCOCC2)cc1	Tau fil binding 3.16µM
Cc1ccc(Cn2c(=N)c(C(=O)NCc3ccco3)cc3c(=O)n4ccccc4nc32)cc1	Tau fil binding 3.2µM
Cc1cc(C)c2cc(CN(CCO)C(=O)Nc3ccc(Cl)cc3)c(=O)[nH]c2c1	ALOX15 inhib inconclusive, ERK AVP inh 32µM
O=c1ccc2ccc(O)c(O)c2o1	Hsp90 Hop PPI inconclusive, ALOX15 inhib 25µM
O=C(CSc1nc2ccccc2[nH]1)N1CCN(c2ccc(F)cc2)CC1	ERK AVP inh 25.1µM
CN(C)Cc1ccccc1-c1nc(NC2CCNCC2)c2ccccc2n1	Pol III holo inh 25µM
Cc1csc(NC(=O)CNS(=O)(=O)c2cccs2)n1	none
CC1CCCCN1Cc1nc2c(c(=O)n(C)c(=O)n2C)n1Cc1c(F)cccc1Cl (stereo not drawn)	ALOX15 inhib 25µM, YjeE inh 79µM (no result: ERK AVP inh)
O=S(=O)(NCCC1=CCCCC1)c1cccc2nsnc12	Tau fil binding inconclusive
CCn1cc(SCC(N)=O)c2ccccc21	none (no result: ERK AVP inh)
N#CCCn1c(=O)cnc2cnc(N3CCOCC3)nc21	ERK AVP inh 6.3µM
Cc1ccc(NC(=O)c2ccc(F)c(S(=O)(=O)N3CCOCC3)c2)cc1F	ERK AVP inh inconclusive
COc1ccc(NC(=O)C(CC(C)C)NC(=O)c2ccccc2C)cn1 (stereo not drawn)	none
O=C(NC1CCCC1)C(c1cccs1)N(Cc1ccco1)C(=O)c1csnn1 (stereo not drawn)	none
CC(C)NC(=O)NC1C2CC3CC(C2)CC1C3 (stereo not drawn)	none
Cc1ccc(O)c(N=CC2=C(O)c3ccccc3C2=O)c1	Hsp90 Hop PPI inconclusive, ALOX15 inhib inconclusive, ERK AVP inh inconclusive, Tau fil binding 7.94µM
N#C/C(=C\c1ccc(O)c(O)c1)C(=O)Nc1ccccc1	Hsp90 Hop PPI 10µM!, ALOX15 inhib 3.16µM, ERK AVP inh inconclusive
CCc1ccccc1N1CSC2=C(C#N)C(c3ccccc3F)CC(=O)N2C1 (stereo not drawn)	ALOX15 inhib 3.2µM
CN(C)c1ccc(NC(=O)Cn2cc3c(n2)CCCC3)cc1	Hsp90 Hop PPI inconclusive, ERK AVP inh inconclusive, Tau fil binding 12.6µM
CN1CCN(C(=O)CSc2nc(-c3cccs3)cc(-c3cccs3)c2C#N)CC1	ALOX15 inhib 15.8µM, Tau fil binding 7.94µM
CCOC(=O)c1sc(NC(=O)CSc2nnc(-c3ccco3)n2CC)c(C(=O)OCC)c1C	ALOX15 inhib 6.31µM
C=C(C)COc1ccc(-c2[nH]ncc2Oc2cccc(OC)c2)c(O)c1	none
CCOC(=O)Cc1csc(-n2sc3ccccc3c2=O)n1	ALOX15 inhib 0.199µM
CCOC(=O)CSc1cc(=O)n(C)c2cc(Cl)ccc12	ALOX15 inhib 13µM
COc1ccc(S(=O)(=O)NCCSCc2cccs2)cc1	none
CCNc1ncc2nc(-c3ccc(Cl)cc3)c(=O)n(Cc3ccc(F)cc3)c2n1	ALOX15 inhib inconclusive
CCN(CC)CC(=O)N(CC(=O)Nc1c(C)cc(C)cc1C)C1CCCCC1	none
COc1ccc2c(C(=O)CN(C)C3CCCCC3)c[nH]c2c1	Tau fil binding 25.1µM
CCOC(=O)c1cccc(NC(=O)CSc2nnc(-c3ccncc3)n2CCCOC)c1	none
CCN(CCCNC(=O)CC1Oc2ccc(C)cc2NC1=O)Cc1ccccc1 (stereo not drawn)	Hsp90 Hop PPI inconclusive, ALOX15 inhib 10µM
COc1ccc2c(c1)c(=O)c(Br)c(C)n2Cc1ccccc1	none
O=C(Nc1nc2ccccc2s1)C1CCCN1S(=O)(=O)c1ccc(Cl)cc1 (stereo not drawn)	ALOX15 inhib inconclusive, ERK AVP inh 20µM
Cc1ccc2oc3c(c(=O)c2c1)C(c1cccc(O)c1)N(c1ccccn1)C3=O (stereo not drawn)	ERK AVP inh inconclusive, Tau fil binding 13µM
CCCCC/C=C\C/C=C\CCCCCCCC(=O)O	ALOX15 inhib 0.159µM, Tau fil binding inconclusive
CN1CCN(c2ncnc3ccc(-c4ccc5c(c4)OCO5)cc23)CC1	ERK AVP inh inconclusive
CCc1nc(N)c(C#N)c(-c2ccc(OC)c(OC)c2)c1C	none
